Assay results published in publication PMC4336329 (PLoS ONE, 2015).
About 14,000 (4.5%) of roughly 310,000 compounds showed an effect of 50% or more. Effects have a minus sign here. This is one part of a sample in which strong results are shown more often than they occur.

Target: human ether-à-go-go-related gene (hERG) potassium channel (human, UniProt Q12809)
Assay: primary screen, population patch clamp on CHO cells stably expressing hERG; higher = less effect of the substance
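Also: peak tail current of the secondary pulse compared with the same well before compound.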

Sequence of human ether-à-go-go-related gene (hERG) potassium channel (Q12809 whole entry, looked up): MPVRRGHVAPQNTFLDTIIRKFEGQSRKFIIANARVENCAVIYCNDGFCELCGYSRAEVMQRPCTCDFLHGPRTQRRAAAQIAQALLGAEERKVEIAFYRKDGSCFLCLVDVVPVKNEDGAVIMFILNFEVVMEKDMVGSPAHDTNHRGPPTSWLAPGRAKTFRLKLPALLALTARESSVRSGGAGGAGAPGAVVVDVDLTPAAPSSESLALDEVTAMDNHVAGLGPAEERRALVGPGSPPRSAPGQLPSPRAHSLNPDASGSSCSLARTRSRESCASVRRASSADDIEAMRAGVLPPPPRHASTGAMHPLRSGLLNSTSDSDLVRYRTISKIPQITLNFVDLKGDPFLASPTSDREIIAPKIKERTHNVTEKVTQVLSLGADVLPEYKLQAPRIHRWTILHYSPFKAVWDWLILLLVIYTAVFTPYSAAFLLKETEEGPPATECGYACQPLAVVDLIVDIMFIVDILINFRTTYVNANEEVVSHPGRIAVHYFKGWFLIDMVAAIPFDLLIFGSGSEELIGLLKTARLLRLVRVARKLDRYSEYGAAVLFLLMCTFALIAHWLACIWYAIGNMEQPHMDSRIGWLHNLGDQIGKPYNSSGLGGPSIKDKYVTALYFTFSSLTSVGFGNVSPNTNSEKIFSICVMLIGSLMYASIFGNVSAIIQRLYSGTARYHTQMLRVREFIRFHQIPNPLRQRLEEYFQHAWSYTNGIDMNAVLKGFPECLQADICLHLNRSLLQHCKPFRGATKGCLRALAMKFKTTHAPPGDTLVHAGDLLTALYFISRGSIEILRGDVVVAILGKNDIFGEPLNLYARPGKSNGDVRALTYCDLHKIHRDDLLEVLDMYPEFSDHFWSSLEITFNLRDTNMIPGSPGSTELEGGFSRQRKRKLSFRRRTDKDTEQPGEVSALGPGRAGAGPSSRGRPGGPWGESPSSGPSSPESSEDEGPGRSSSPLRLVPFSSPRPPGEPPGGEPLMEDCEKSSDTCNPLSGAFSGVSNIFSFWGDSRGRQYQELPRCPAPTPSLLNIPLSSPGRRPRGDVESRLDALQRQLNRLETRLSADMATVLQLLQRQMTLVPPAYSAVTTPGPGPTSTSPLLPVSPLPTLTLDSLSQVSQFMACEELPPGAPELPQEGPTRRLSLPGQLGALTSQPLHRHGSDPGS

SMILES	hERG current change (%, negative = inhibition) at 10uM [%]
O=C1CN(C(=O)CSc2nnc(Nc3ccccc3)s2)c2ccccc2N1	0.255
O=C(Nc1ccccc1C(=O)NCCCN1CCOCC1)c1cccc([N+](=O)[O-])c1	-52.7
COc1ccc(S(=O)(=O)N(CC(=O)Nc2ccc3c(c2)OCO3)c2ccccc2OC)cc1	18.5
CC1(C)CC(=O)C(C=NCCN2CCN(C(=O)c3ccc(F)cc3)CC2)=C(O)C1	-21.1
Cc1cc(C(=O)C(=O)NC(C)C)c(C)n1-c1ccc([N+](=O)[O-])cc1	-22.8
CN(C)C(CNC(=O)c1cc(S(=O)(=O)N(C)c2ccc(F)cc2)ccc1Cl)c1ccco1 (stereo not drawn)	-28.3
CCCCCn1c(CN2CCCCC2CC)nc2c1c(=O)n(C)c(=O)n2C (stereo not drawn)	-44.7
O=C(N/N=C/c1ccc2c(c1)OCO2)/C(=C/c1ccc2c(c1)OCO2)NC(=O)c1ccccc1	-20.7
COc1ccc(NC(=S)N2CCN(CCN=CC3=C(O)CC(c4ccccc4)CC3=O)CC2)cc1 (stereo not drawn)	-45.7
O=C(Nc1ccc(SC(F)F)cc1)C1CC(=O)N(Cc2ccccc2)C1 (stereo not drawn)	-48
COc1ccc(C(=O)COC(=O)c2ccn(C)n2)cc1	-14.5
CCO[C@H]1OC(C(=O)Nc2ccccc2)=C[C@@H](C2CC2)[C@@H]1CCCO	1.16
O=C(Nc1ccccc1)N(CCc1nc2ccccc2[nH]1)C1CCCC1	-24
O=[N+]([O-])c1ccc(N=NN(CCO)CCO)cc1	-75.3
CCn1ncc(/C=C2/SC(=S)NC2=O)c1C	23.6
O=C(CSc1nnc(NC(=O)c2ccco2)s1)NC1CCCCC1	2.07
CCS(=O)(=O)Nc1ccc(Cc2ccc(NS(=O)(=O)CC)cc2)cc1	-7.91
CCN(CC)C(=O)c1csc(Nc2cccc3ccccc23)n1	-16.9
COc1cc2c(C(=O)N3CCOCC3)c(CSc3ccccc3)n(C)c2cc1Br	-6.35
COc1ccc(/C=C2\C(=O)c3ccccc3OC2c2ccccc2)cc1 (stereo not drawn)	7.66
NS(=O)(=O)c1ccc(NC(=O)c2c(Cl)cccc2Cl)cc1	9.38
CCS(=O)(=O)N1Cc2ccccc2CC1C(=O)NCCc1c[nH]c2ccccc12 (stereo not drawn)	-0.595
Cc1ccc(-c2nn(C)c(=O)c3ccccc23)cc1S(=O)(=O)NCCN1CCOCC1	-2.69
Cc1csc(=O)n1CCC(=O)OCc1nnc(-c2ccc([N+](=O)[O-])cc2)o1	-67.3
COc1ccc(S(=O)(=O)NCC2CCCO2)cc1NC(=O)c1ccccc1F (stereo not drawn)	19.1
CC(C)c1ccccc1NS(=O)(=O)c1cccs1	17.8
Cn1c(=O)n(C)c2cc([N+](=O)[O-])c(N3CCN(C(=O)c4ccc(F)cc4)CC3)cc21	-44

SMILES	hERG current change (%, negative = inhibition) at 10uM [%]
CCN1CCN(C(=O)CCc2nnc3ccc(N4CCN(c5cccc(OC)c5)CC4)nn23)CC1	-5.55
Cc1cccc(NC(=S)N(CCCN(C)C)Cc2cc3cc4c(cc3[nH]c2=O)OCO4)c1	-52.7
CCCCNc1ncnc2sc3c(c12)CCN(CCC)C3	-76
CCOC(=O)c1cnc2c(C)cccc2c1NCCc1ccc(OC)c(OC)c1	-66.9
O=C(Cc1cccs1)NCc1cccc(F)c1	14.4
COc1cc(S(=O)(=O)NCc2ccccn2)c(OC)cc1Cl	-1.73
Cc1ccc(OCc2cc(C(=O)N(C)CC3CCOCC3)no2)cc1C	-13.1
CC(C)Oc1cccc(C(=O)Nc2ccc(Br)cc2F)c1	7.79
COc1ccccc1CNC(=O)Cn1c(=O)oc2cc(Cl)ccc21	0.41
Cc1ccc(S(=O)(=O)N2CCN(c3ccc([N+](=O)[O-])c(Sc4nncn4C)c3)CC2)cc1	-62.3
CC(=O)NCCC(=O)N1CCCC(N(C)CCc2ccccc2)C1 (stereo not drawn)	-26.7
CN(C)CCC1Sc2ccccc2Oc2ccccc21.O=C(O)C(=O)O (stereo not drawn)	-24.8
COc1ccc(-c2n[nH]c(=S)n2-c2ccc(C)cc2C)cc1	19.5
CC1(C)C[C@@H]2C[C@@](C)(CN2C(=O)c2ccccc2)C1	11.3
O=C(c1ccc2nc(-c3ccco3)c(-c3ccco3)nc2c1)N1CCN(c2ccccc2)CC1	-15.4
Cn1c(=O)c2cn(-c3ccc4c(c3)OCCO4)cc2n(C)c1=O	11.3
c1ccc(C(c2ccccc2)c2noc(CN3CCN(C4CCCC4)CC3)n2)cc1	-70.1
C=CCNC(=S)N1CCN(CCN=CC2=C(O)CC(c3ccc(Cl)cc3)CC2=O)CC1 (stereo not drawn)	-66.4
CC(=O)c1cccc(NC(=O)COC(=O)c2ccccn2)c1	5.33
CC(C)CCOC(=O)C[N+](C)(C)CCOC1CC2CCC1(C)C2(C)C.[Cl-] (stereo not drawn)	-16.3
O=C(CCn1cccc1)Nc1cccc(F)c1	0.101
O=C(CSc1ccc2nnc(-c3ccc(F)cc3)n2n1)N1CCCc2ccccc21	-16
Cc1sc2ncn(CC(=O)N3CCN(c4ccccc4)CC3)c(=O)c2c1S(=O)(=O)N1CCOCC1	-16
CN(CC(=O)Nc1ccc(Cl)c(C(F)(F)F)c1)C(=O)/C=C/c1ccco1	5.99
CC(C)COc1ccc(C(=O)OCC(=O)N(C)CC(=O)Nc2ccc(F)cc2)cc1	6.57
CCCC[C@@H]1CNC(=S)N1CCC12CC3CC(CC(C3)C1)C2	18.9
COc1ccc(NC(=O)CN2CCN(c3c(C)cc(C)cc3C)CC2)cc1	3.97
